Measurements as given in PubChem BioAssay AID2289 (National Center for Advancing Translational Sciences (NCATS), 2010).
The campaign covered roughly 340,000 compounds. About 3,300 (0.97%) were called active. Roughly 9% stayed inconclusive and do not appear here. Calls come from the whole dose curve; as a rule, active = well fitted inhibition curve with a large enough effect; inconclusive = small, poorly fitted or top-dose-only effect, or effect the other way; inactive = flat fitted curve, though single readings scatter. The list shows a part of the results.

test: qHTS Assay for Modulators of miRNAs and/or Inhibitors of miR-21; conditions: HeLa miR-21-FLuc reporter, luciferase luminescence, 48 h; actives lower the signal; note: nearly all actives have a fitted effect of over 55% in size
In short: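 Luminescence from a firefly luciferase reporter carrying a miR-21 binding site downstream, stably expressed under a CMV promoter in HeLa cells that make miR-21 endogenously, reports miRNA modulation after 48 h compound exposure up to approximately 40uM final.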
Potency is the fitted concentration of half-maximal effect.

Potency, active:
O=C(NC(=S)Nc1nc2ccccc2s1)c1ccco1 1.17 µM, Cc1nn(-c2ccccc2)c(N)c1-c1ccccc1 6.56 µM, Clc1ccc2c(c1)C1OCCC1C(c1ccco1)N2 (stereo not given) 6.56 µM, CCOc1ccc(NC(=O)c2cccs2)c([N+](=O)[O-])c1 0.826 µM, CCOC(=O)/C=C(\C)N1N=C(c2ccccc2)CC1c1ccccc1 (stereo not given) 2.33 µM, Cc1ccc(C2=NNC3(CCOC(C)(C)C3)S2)cc1 (stereo not given) 3.69 µM, COc1ccc(-c2csc(NCc3ccco3)n2)cc1C 5.85 µM, Clc1ccc(-n2ncc3c(N4CCCC4)ncnc32)cc1 0.0656 µM, COc1ccc(N2Cc3ccccc3C2=NC(=O)c2cccc([N+](=O)[O-])c2)cc1 13.1 µM, O=S(=O)(Nc1ccc(-c2nc3cccnc3s2)cc1)c1ccccc1F 13.1 µM, CCOC(=O)c1sc(=N)n(-c2ccc(OC)cc2)c1C 7.36 µM, CCOC(=O)c1snc(C(=O)NC2CCCCC2)c1N 7.36 µM, CCn1cnc2cc(NCc3ccccc3Cl)ccc21 11.7 µM, O=c1c2cc(-c3ccccc3)sc2nc2n1N=C(c1cccs1)CS2 0.414 µM, CCCC(=O)Nc1ccc2oc(-c3ccc(O)c(Br)c3)nc2c1 0.927 µM, Cc1ccc(NC(=O)c2c(Cl)nc3ccccn23)cc1 2.93 µM, CC(=O)Oc1ccc(C(=O)[C@H]2[C@H]3C(=O)N(c4ccc5ccccc5c4)C(=O)[C@H]3[C@@H]3C=CC=NN32)cc1 6.56 µM, O=C(COc1ccccc1Cl)N1CCc2ccccc21 2.07 µM, CCc1ccc(C2=NN(C(C)=O)C(c3ccco3)C2)cc1 (stereo not given) 2.33 µM, Cc1ccc(-c2cc(=O)c3cc(Cl)ccc3[nH]2)cc1 0.369 µM, Cc1nn(-c2cccc(C(F)(F)F)c2)c(Cl)c1/C=N/Nc1cccc(C(=O)O)c1 0.104 µM, NNC(=O)c1cccc(COc2ccc3c(c2)CCC3)c1 0.185 µM, Cc1ccc(NC(=O)CC2CCCC2)c(Br)c1 14.7 µM, Cc1ccc(SC[C@H](CC(C)C)N2CCN(C)CCC2=O)cc1 10.4 µM, COC(=O)c1c(-c2cccs2)csc1NC(=O)COc1ccccc1 7.36 µM, COc1ccc(NC(=O)c2ccco2)c([N+](=O)[O-])c1 7.36 µM, COCCc1nn2c(=O)cc(COC(=O)c3ccccc3C)nc2s1 10.4 µM, CCc1ccc(NC(=O)c2n[nH]c(=O)c3ccccc23)cc1 1.04 µM, Nc1ccc2nc3c(=O)n(C4CCCCC4)c(=O)[nH]c3nc2c1 14.7 µM, COc1ccc(Nc2oc(-c3ccccc3)nc2C#N)cc1 1.85 µM, Cc1ccsc1C(=O)NNC(=O)C1C2C=CC(C2)C1C(=O)O (stereo not given) 0.826 µM, O=C(NC1CC(=O)c2sccc21)c1ccc(Cl)cc1Cl (stereo not given) 13.1 µM, Nc1ccc2c(c1)sc1ccccc12 6.56 µM, O=C(COc1ccccc1Cl)Nc1ccccc1C(=O)N1CCCCC1 6.56 µM, O=c1n(Cc2ccccc2Cl)nc2n1-c1ccccc1SC2 10.4 µM, Cc1ccccc1C(=O)Nc1nnc(S(=O)(=O)N2CCCCCC2)s1 1.65 µM, Clc1ccccc1CSc1ncn(-c2ccccc2)n1 5.85 µM, COc1ccccc1OCCCOc1ccc(C)cc1Br 14.7 µM, Cc1ccc2c(CN3CCC(C)CC3)cc(=O)oc2c1C 7.36 µM, COc1ccc(NC(=O)Nc2ccccc2F)cc1Cl 2.07 µM, O=C(N/N=C\c1ccco1)Nc1cccc(Cl)c1 1.85 µM, COc1ccc2c(c1)-c1nc(NC(=O)c3ccco3)sc1CC2 13.1 µM, O=C(NCc1ccccc1)c1cccc(COc2cc(Cl)ccc2Cl)c1 7.36 µM, COc1ccc2c(c1)CCC/C2=N\NC(=O)c1ccoc1C 2.93 µM, c1ccc(CSc2nnc3ccc(-c4cccs4)nn23)nc1 7.36 µM, Cc1cc2ncn(C(=O)N3CCC(C)CC3)c2cc1C 10.4 µM, O=C(/C=C/c1ccco1)Nc1ccc(N2CCCC2)cc1 1.65 µM, Cc1cc(N/N=C/c2ccccc2Br)nc2ccccc12 13.1 µM, O=C(O)C(=O)/C(=C\c1ccsc1)c1ccc2ccccc2n1 1.47 µM, CC1SCC(NC(=O)c2ccccc2Cl)CS1 (stereo not given) 13.1 µM, CCOC(=O)N/N=C/c1c(C)nn(-c2ccccc2Cl)c1Cl 7.36 µM, O=C(COc1ccccc1Cl)Nc1ccc2c(c1)OCO2 1.85 µM, CC(=O)c1ccc(NC(=O)CSc2nnc(NC(=O)Nc3ccccc3)s2)cc1 7.36 µM, COc1ccc(NC(=O)c2cc(F)cc(F)c2)cc1Cl 9.27 µM, Cc1cc(Cl)c2oc(C(=O)N3CCN(C(=O)c4ccco4)CC3)c(C)c2c1 14.7 µM, CSc1ccccc1OCc1cc(C(=O)N(C)Cc2nonc2C)no1 8.26 µM, Cc1cccnc1Nc1nc(-c2ccc(O)cc2)cs1 3.29 µM, COc1ccc2nc3sc(C(=O)NCc4cccs4)c(N)c3cc2c1 1.31 µM, CCOc1ccc(NC(=O)c2ccccc2SC)cc1 7.36 µM, Cc1ccc(O)c(-c2cc(C(=O)Nc3cccnc3)[nH]n2)c1 2.61 µM, O=C(NC(=S)Nc1cnc2ccccc2c1)c1ccccc1 0.585 µM, COc1ccc(Cn2c(C3CC3)nc3ccc(NC(C)=O)cc3c2=O)cc1 3.29 µM, Cc1ccc(-c2onc3ccc(C(=O)O)cc23)cc1 1.17 µM, COC(=O)c1cc2c(ccn2-c2ccc(F)cc2)n1Cc1ccc(OC(C)=O)cc1 18.5 µM, O=C(COc1ccc(Br)cc1Br)NC(=O)NC1CCCC1 5.21 µM, O=C(O)c1cc(N/N=C/c2cccs2)ccc1Cl 1.85 µM, CCOc1ccc2nc(SCC(=O)c3cccs3)sc2c1 4.14 µM, O=C(/C=C\Nc1ccc(Br)cc1)c1cccnc1 1.31 µM, O=C(c1ccco1)N1CCc2ccccc21 5.85 µM, COCc1cc(C)nc2sc(C(=O)Nc3ccccc3O)c(N)c12 13.1 µM, COc1ccc(-c2nnc(-c3ccc(F)cc3)o2)cc1 1.04 µM, CC1CCc2c(C(=O)NCc3ccccn3)csc2C1 (stereo not given) 11.7 µM, Cc1ccc(CNC(=O)c2ccc(NC(=O)c3nsc4ccccc34)cc2)cc1 1.65 µM, Cc1cc(N(CCO)CCO)ccc1N=Nc1cc(F)ccc1F 9.27 µM, CCSc1nc2c(cnn2-c2ccccc2)c(=O)n1N 2.33 µM, CC1CCCCN1c1nc(-c2ccc(C(C)(C)C)cc2)nc2ccccc12 (stereo not given) 0.585 µM, Cc1cccnc1NC(=S)NC(=O)/C=C/c1ccco1 9.27 µM, CCN(CC)C(=O)c1cc2sc3ccccc3c2s1 3.29 µM, O=C(OCc1csc(-c2ccccc2)n1)c1ccccc1O 9.27 µM, Cc1nc2cc(-c3ccc(Cl)cc3)nn2c(NCCN(C)C)c1C 5.85 µM, COc1cc(/C(C)=N/NC(=O)CSc2nncn2C)ccc1OCc1ccccc1Cl 10.4 µM, N/C(=N\OC(=O)c1ccco1)c1ccccc1 5.21 µM, O=C(NCCN1CCOCC1)c1cc(-c2ccccc2)on1 18.5 µM, COc1cc2c(cc1NC(=O)c1ccc3c(c1)OCO3)oc1ccccc12 7.36 µM, COCC(C)N=C1NN=C(c2c[nH]c3ccccc23)CS1 (stereo not given) 6.56 µM, CCOc1ccc2cc(C#N)c(SCC(=O)N3CCOCC3)nc2c1 1.17 µM, Cc1cc(=O)[nH]c(N/N=C/c2cc(C)n(-c3ccccc3)c2C)n1 3.29 µM, N#Cc1c(N2CCOCC2)nsc1-c1ccccc1 13.1 µM, COc1ccc2c(c1)OC/C(=C/c1cccs1)C2=O 5.85 µM, COc1cccc(C(=O)Nc2cc3c(cc2Br)OCCCO3)c1 2.07 µM, Cc1ccc(C(=O)Cc2nnc(C)s2)cc1 4.14 µM, Cc1[nH]c2ccc(C(=O)N3CCCCC3)cc2c1C 2.07 µM, Nc1cccc2c1C(=O)N(CCOc1ccc(F)cc1)C2=O 0.826 µM, O=C(N/N=C/c1ccccc1F)NC1CCCCC1 10.4 µM, Cc1ccc(-c2nc3cccnc3s2)cc1NS(C)(=O)=O 4.14 µM, Brc1ccc(/C=N/Nc2ccc3ccccc3n2)cc1 2.61 µM, O=C(COc1ccccc1[N+](=O)[O-])Nc1ccc(Br)cc1 3.29 µM, O=[N+]([O-])c1cc(/C=N\O)ccc1Oc1ccc(F)cc1 16.5 µM, Brc1ccccc1OCCCn1cnc2ccccc21 1.85 µM, Cc1ccc(C(=O)Nc2cc3c(cc2Cl)OCCCO3)cc1 1.31 µM, O=C1/C(=C\c2cccs2)Sc2ccc3ccccc3c21 0.521 µM, CCCC(=O)Nc1sc2c(c1C#N)CCCCC2 2.93 µM, CCS(=O)(=O)N1Cc2ccccc2CC1C(=O)Nc1nc(C)cs1 (stereo not given) 10.4 µM, Cc1ccsc1C(=O)NNC(=O)C1CCCCC1C(=O)O (stereo not given) 1.85 µM, CCOc1ccc(NC(=O)c2csc3c2CCCC3)cc1 2.07 µM
